Test results taken from PubChem BioAssay.
Results with a measured potency or affinity are listed apart. Active and inactive are the calls of the source. No cut-off is given here; in the data, nearly all actives have IC50 up to about 0.91 µM.

molecular target: Calcium-dependent protein kinase 4 (Plasmodium falciparum (isolate 3D7)) (UniProt Q8IBS5); assay: PfCDPK4 kinase inhibitors, biochemical, TCAMS library (AID 1159588); settings: recombinant PfCDPK4, Kinase-Glo ATP depletion luminescence
Sequence (Q8IBS5 whole entry, looked up): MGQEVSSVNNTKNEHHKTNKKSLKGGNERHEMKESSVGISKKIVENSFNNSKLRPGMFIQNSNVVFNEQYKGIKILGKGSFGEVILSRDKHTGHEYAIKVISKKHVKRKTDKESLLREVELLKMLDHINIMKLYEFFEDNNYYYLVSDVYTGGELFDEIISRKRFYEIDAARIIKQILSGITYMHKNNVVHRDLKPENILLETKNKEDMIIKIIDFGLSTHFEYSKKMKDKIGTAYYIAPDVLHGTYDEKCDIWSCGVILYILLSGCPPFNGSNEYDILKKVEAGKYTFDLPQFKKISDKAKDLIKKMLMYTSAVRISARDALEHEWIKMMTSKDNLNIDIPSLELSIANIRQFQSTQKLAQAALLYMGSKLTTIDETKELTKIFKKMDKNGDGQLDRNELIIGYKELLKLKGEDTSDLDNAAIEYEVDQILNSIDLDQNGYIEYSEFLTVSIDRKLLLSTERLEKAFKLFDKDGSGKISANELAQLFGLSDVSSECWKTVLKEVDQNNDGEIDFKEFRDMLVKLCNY

outcome, inactive:
Cc1cccc2[nH]c(-c3cccc(-c4cccc(CN5CCN(c6ccc(C#N)cn6)CC5)c4)c3)nc12, C[C@H](Cc1ccc(OCCCCCCOc2ccc(C[C@@H](C)NC[C@H](O)c3cccc(Cl)c3)cc2)cc1)NC[C@H](O)c1cccc(Cl)c1, COc1ccc(-n2ccnc2SCC(=O)Nc2cc(Cl)ccc2OC)c(OC)c1, COc1ccccc1C1CCN(CCCCNC(=O)c2ccc(NC(=O)c3ccc(Cl)cc3)cc2)CC1, COc1ccccc1CNc1ncc(-c2ccsc2)c(-c2nccs2)n1, COc1ccc2c(NN=Cc3ccc(N(C)C)cc3)ccnc2c1, NC1CCCN(Cc2cccc(-c3ccc(-c4nc5ccccc5[nH]4)s3)c2)C1 (stereo not given), COc1cc2c(cc1C(F)(F)F)N(C(=O)Nc1cc(OC(F)(F)F)cc(-c3cccnc3)c1)CC2, O=C(Cc1cnc[nH]1)Nc1ccc(-c2cccc(-c3nc4ccc(C(F)(F)F)cc4[nH]3)c2)cc1, CCCOc1ccc(CCCON2C(N)=NC(N)=NC2(C)C)cc1, CC(C)(C)NCCN(Cc1ccc(-c2ccc(C(F)(F)F)cc2)cc1)C(=O)Cn1c(CCc2cccc(F)c2F)nc(=O)c2ccccc21, CC1(C)N=C(N)N=C(N)N1OCCNCc1ccc(Cl)cc1, Cc1ccc(C2=NNC3(S2)C(=O)Nc2ccc(C)cc23)cc1 (stereo not given), CCc1ccc(N2C(=O)C3C(Cc4ccc(OC(C)(C)C)cc4)NC4(C(=O)N(Cc5ccccc5)c5ccc(F)cc54)C3C2=O)cc1 (stereo not given), CCNc1cc(C(=O)N[C@@H](Cc2ccc(Cl)cc2)[C@H](O)CNC2CCCCC2)cc(N2CCCCS2(=O)=O)c1, CC(C)[C@H](NC(=O)NC1CCC(CCN2[C@@H]3CC[C@H]2CC(OC(=O)C(CO)c2ccccc2)C3)CC1)C(O)(c1ccccc1)c1ccccc1 (stereo not given in full), CC(C)N1CCC(N(Cc2ccc(-c3ccc(C(F)(F)F)cc3)cc2)C(=O)Cn2c(CCc3cccc(F)c3F)cc(=O)c3c2CCC3)CC1, c1ccc(Nc2nc(-c3ccccn3)cs2)nc1, CCOC(=O)NC1=NC(C)(C)N(OCc2ccc(Cl)c(Cl)c2)C(N)=N1, CCn1c(SCC(=O)Nc2cc(C(F)(F)F)ccc2Cl)nc2ccccc2c1=O, COc1cc(NC(=O)/C=C/c2cccc3ccoc23)ccc1OCCN(C(C)C)C(C)C, COc1ccc(OCCCN2CCN(CC(c3ccc(F)cc3)N3CCN(C(C)C)CC3)CC2)c2ccccc12 (stereo not given), Cc1cccc(Nc2nccc(NCC(O)c3cccc(C(F)(F)F)c3)n2)c1 (stereo not given), Cc1cccc2[nH]c(-c3ccc(-c4ccc(NC(=O)C(=O)c5cccn5C)cc4)cc3)nc12, CC(C)NCc1ccc(-c2cccc(-c3nc4ccccc4[nH]3)c2)cc1, Cc1cccc2[nH]c(-c3ccc(-c4cccc(CN5CCN(c6ccncc6)CC5)c4)cc3)nc12, CC(C)CN1CCCN(Cc2cccc(NC(=O)c3cc4ccccc4s3)c2)CC1, Cc1cc(NCCCCCCN)nc(Nc2ccc(Cl)cc2)n1, CCCCCCCN1CC[C@@H](CCCc2ccnc3ccc(OCCCCN=C(N)NO)cc23)[C@@H](CC)C1, COc1cc(CCN(C)Cc2ccc(OC)c(OC)c2)ccc1NC(=O)c1cccc2c(=O)c3cccc(F)c3[nH]c12, COc1ccc2nccc([C@@H](O)CN3CCC(NC[C@H](Cc4ccccc4)NC(=O)OC(C)(C)C)CC3)c2c1, CC(=O)NCCNc1nccc(N2CCc3ncnc(Nc4ccc(OCc5cccc(F)c5)c(Cl)c4)c3C2)n1, Cc1cc(N)c2cc(NC(=O)CCC(=O)Nc3ccc4nc(C)cc(N)c4c3)ccc2n1, COc1cc(CNCCC(C)C)ccc1OCc1cccc(COc2ccc(CNCCC(C)C)cc2OC)c1, O=C(/C=C/c1ccc(Cl)c(Cl)c1)NCCCCCCN1CCCN(C(=O)Nc2ccc(C(F)(F)F)cc2)CC1, CN1CCN(CCCN(Cc2ccc(-c3ccc(CNCc4ccc5c(c4)OCO5)cc3)cc2)C(=O)Nc2ccccc2)CC1, O=[N+]([O-])c1cccc(Nc2nccc(-c3cnn4ncccc34)n2)c1, COc1ccc(C(=O)N[C@@H](CC(C)C)C(=O)N[C@H](/C=N/NC(=O)c2ccccc2)CCc2ccccc2)cc1OCCN1CCOCC1, CC(C)CCNCc1c(O)ccc2ccccc12, Cc1ccc(/C=C/C(=O)N2CCC(CCN3CCC(c4c[nH]c5ccccc45)CC3)CC2)cc1C
